# High-throughput results deposited in PubChem BioAssay by Sanford-Burnham Center for Chemical Genomics.
# KKLEB tox: counter-screen for CF NF-kB inhibitors: cytotoxicity; KKLEB CF airway cells viability, ATPlite luminescence, overnight; hits give low values; cells stimulated with P. aeruginosa culture filtrate; activity change (cytotoxicity), % at 5 µM; 360,000 compounds, 0.36% hits; AID 602141;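 active = corrected activity change at or below -50% at 5 µM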
# CF NFkB inh: inhibitors of cystic fibrosis induced NF-kB; AID 588850; KKLEB NF-kB-GFP reporter, PAF-induced, GFP fluorescence overnight; 360,000 compounds, 0.86% hits; inhibition, % at 5 µM;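 active = at least 50% inhibition at 5 µM, scaled per plate between neutral and stimulator controls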;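 note: PAF is a Pseudomonas aeruginosa culture filtrate used as stimulus; plate controls were PAF-stimulated DMSO wells for no effect and unstimulated DMSO wells for full effect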
# hiPSC survival: hiPSC single-cell survival enhancement; ATPlite luminescence; 100% = ROCK inhibitor wells, 0% = DMSO; 360,000 compounds, 0.044% hits; survival enhancement, % at 20 µM; in the data active = survival enhancement above about 18%;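 note: cells exposed to compounds for 16 hours before the ATP read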
# PPC-1+TRAIL kill: PPC-1 cancer cell killing with TRAIL present | PPC-1 cells + TRAIL, ATPLite viability luminescence | cell killing (% activity), % at 4 µM or 5 µM | 220,000 compounds, 0.41% hits;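 active = cell killing above 50% in the first pass at 4 µM, then a duplicate retest at 5 µM averaging 50% or more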;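 note: plate controls were cells with TRAIL plus DMSO for no effect and medium-only wells lacking cells for full effect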
# C8 TRAIL sens: sensitizes caspase-8 expressing cells to TRAIL | NB7+C8 cells + TRAIL, ATPlite viability luminescence | 360,000 compounds, 1% hits | inhibition (viability loss, TRAIL sensitization), % at 10 µM | AID 624354;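 active = compounds causing at least 50% loss of cell viability in the single-dose screen, relative to plate controls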
# HIF-2a inh: HIF-2a inhibition; 360,000 compounds, 0.72% hits; AID 624352; inhibition, % at 18.8 µM; 786-0 RCC cells HIF-2a reporter, luciferase luminescence, overnight;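 active = inhibition of the luminescence signal of 40% or more relative to plate controls, in a single-dose primary screen at 18.75 µM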
# PPC-1 tox: kills PPC-1 cells | 1,200 compounds, 50% hits | shares compounds with PPC-1+TRAIL kill | PPC-1 viability, ATPlite luminescence, overnight | AID 1447 | cytotoxicity, % at 5 µM;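 active = reconfirmed compounds whose average cytotoxicity reaches 50% or more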;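 note: 0% = DMSO-treated cells and 100% = wells holding medium but no cells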
# * marks the source's active call; other numbers are inactive results; nt = no result shown. An excerpt weighted towards active compounds, which were near 2.2% of everything screened.
SMILES,KKLEB tox,CF NFkB inh,hiPSC survival,PPC-1+TRAIL kill,C8 TRAIL sens,HIF-2a inh,others
Cc1cc(C)cc(N2C(=O)NC(=O)/C(=C\C=C\c3ccco3)C2=O)c1,-29.3,46.7,-0.6,15.1,13.2,40.3*,
COc1ccc(C=C2C(=O)NC(=S)NC2=O)cc1,-9.8,7.7,4.5,nt,-15.6,6.3,
CCOC(=O)C(c1c(O)c2ccccc2oc1=O)c1c(O)c2ccccc2oc1=O,9.2,1.5,0.2,nt,14.5,-1.1,
CCc1ccc(N2C(=O)NC(=O)/C(=C\C=C\c3ccco3)C2=O)cc1,4.0,44.8,-0.3,11.9,14.2,24.4,
COC(=O)[C@]12OC[C@]34C([C@@H](O)[C@@H]1O)[C@]1(C)CC(=O)C(O)=C(C)[C@@H]1C[C@H]3OC(=O)[C@H](O)[C@@H]24 (stereo not given in full),0.4,28.8,-2.2,28.1,39.2,44.9*,
Cc1[nH]n(-c2ccccc2)c(=O)c1C(c1ccc([N+](=O)[O-])cc1)c1c(C)[nH]n(-c2ccccc2)c1=O,6.1,54.6*,-1.3,-3.3,1.5,8.1,
COc1ccc(-n2c(O)c(/C=C3\C=Nc4ccc(Br)cc43)c(=O)[nH]c2=O)c(OC)c1,1.7,42.8,-0.4,nt,-7.7,44.6*,
C=CCn1c(O)c(C(C)=NCc2cccnc2)c(=O)[nH]c1=O,1.0,-26.1,0.8,11.1,-14.5,-1.5,
C[C@@H]1CN(C2CCC(C#N)(c3ccc(F)cc3)CC2)CC[C@]1(C(=O)O)c1ccccc1 (stereo not given in full),-27.7,-6.1,-0.1,nt,9.7,-1.4,
C/C=C(\C)C(=O)OC1C(C)=C2C(C1OC(=O)CCCCC)C(C)(OC(C)=O)CC(OC(=O)CCC)C1(O)C2OC(=O)C1(C)O (stereo not given),nt,nt,nt,56.6*,nt,nt,PPC-1 tox=54.4*
CC(C)c1ccc(N2C(=O)NC(=O)/C(=C/C=C/c3ccco3)C2=O)cc1,-20.4,84.0*,0.2,9.1,14.3,17.2,
C=CCn1c(O)c(C(C)=NCc2cc(OC)cc(OC)c2)c(=O)[nH]c1=O,8.0,-15.1,-2.2,28.3,81.6*,31.6,
Cc1ccc(N2CCNCC2C)cc1 (stereo not given),6.1,-91.0,5.7,nt,-14.8,12.4,
Cc1cc2c(C(C)C)c(O)c(O)c(C=O)c2c(O)c1-c1c(C)cc2c(C(C)C)c(O)c(O)c(C=O)c2c1O,-53.0*,62.0*,4.7,5.4,32.4,89.1*,
Cc1c(C)c2ccc(OCC(=O)N3CCC(C(=O)O)(c4ccccc4)CC3)c(C)c2oc1=O,16.2,-0.9,3.6,nt,-3.2,-7.5,
O=C1NC2C(=CC(O)C(O)C2O)c2cc3c(cc21)OCO3 (stereo not given),-7.1,77.7*,-2.5,nt,30.8,35.4,
CCOC(=O)[C@]12Cc3cc(OC)c(OC)cc3[C@H]1N(Cc1ccccc1)C(=O)c1ccccc12,-0.5,-2.1,-1.8,nt,2.2,19.8,
COc1cc2c3cc1Oc1cc(ccc1O)C[C@@H]1c4c(cc(OC)c(O)c4Oc4ccc(cc4)C[C@H]3N(C)CC2)CCN1C,-65.7*,21.2,-4.9,9.7,-3.1,-10.9,
NC(=O)c1ccc(N)nc1,-90.6*,77.8*,0.6,nt,44.2,2.8,
CCOC(=O)[C@]12Cc3cc(OC)ccc3[C@H]1N(C1CCCCC1)C(=O)c1ccccc12,nt,nt,-1.1,nt,84.9*,15.8,
COP(=S)(OC)c1c(C)nn(CCC#N)c1NC(=O)c1ccc(Cl)cc1,1.0,-2.6,-0.1,nt,8.3,8.2,
C[C@H]1O[C@@H](O[C@H]2[C@@H](O)C[C@H](O[C@H]3[C@@H](O)C[C@H](O[C@H]4CC[C@@]5(C)[C@H](CC[C@@H]6[C@@H]5CC[C@]5(C)[C@@H](C7=CC(=O)OC7)CC[C@]65O)C4)O[C@@H]3C)O[C@@H]2C)C[C@H](O)[C@@H]1O,nt,nt,nt,73.8*,nt,nt,PPC-1 tox=73.1*
O=C1NC(=O)N(Cc2ccc(F)cc2)C(=O)/C1=C\C=C\c1ccco1,-3.4,77.8*,-0.7,14.1,11.5,22.3,
CCOP(=O)(OCC)C(NC(=O)c1ccc(C)cc1)=C(Cl)Cl,-4.0,-2.8,1.4,11.0,-4.2,16.3,
Cc1ccc(N2C(=O)NC(=O)/C(=C/C=C/c3ccco3)C2=O)cc1,-19.6,80.6*,-2.4,9.8,19.2,64.1*,
SMILES,KKLEB tox,CF NFkB inh,hiPSC survival,PPC-1+TRAIL kill,C8 TRAIL sens,HIF-2a inh,others
CCOC(=O)[C@]12Cc3cc4ccccc4cc3[C@H]1N(Cc1ccccc1)C(=O)c1ccccc12,nt,nt,-1.4,nt,66.7*,35.6,
CCOC(=O)C(NC(C)=O)C(OC(C)=O)c1cccc(N(CCCl)CCCl)c1 (stereo not given),-22.5,12.4,0.2,-10.5,5.1,1.0,
S=P(NCCNP(=S)(N1CC1)N1CC1)(N1CC1)N1CC1,3.4,-4.9,0.5,nt,-2.7,8.2,
CCCCn1nnnc1C(CCc1ccccc1)N1CCC2(CC1)C(=O)NCN2c1ccccc1 (stereo not given),-11.2,16.7,-0.1,nt,5.8,-2.1,
CCOC(=O)[C@]12Cc3cc(OC)ccc3[C@H]1N(Cc1ccccc1)C(=O)c1cc(OC)ccc12,nt,nt,-0.8,nt,12.5,25.3,
COc1ccc(-n2c(O)c(/C=C3\C=Nc4ccc(Br)cc43)c(=O)[nH]c2=O)cc1,1.7,18.7,0.4,nt,10.7,31.4,
O=C1NC(=S)NC(=O)C1=Cc1cccc2cc3ccccc3cc12,-36.1,94.6*,-0.7,17.8,-15.1,-12.8,
COc1nc2ccccc2nc1N1CC1,-4.4,-16.9,3.1,nt,6.6,10.7,
Cc1c(Br)c(=O)oc2cc(OCC(=O)N3C[C@H]4C[C@@H](C3)c3cccc(=O)n3C4)ccc12,-14.5,4.2,2.7,nt,2.0,-10.7,
CCOC(=O)[C@]12Cc3cc(OC)ccc3[C@H]1N(C)C(=O)c1ccccc12,nt,nt,-0.4,nt,14.1,8.8,
CCOC(=O)[C@]12Cc3cc(Cl)ccc3[C@H]1N(Cc1ccccc1)C(=O)c1cc(OC)ccc12,nt,nt,-1.5,nt,88.6*,37.5,
c1ccc(N2[C@@H]3CC[C@H]2c2ccncc2C3)cc1,nt,nt,nt,nt,3.6,7.1,
CCOC(=O)[C@]12Cc3cc4ccccc4cc3[C@H]1N(Cc1ccccc1)C(=O)c1cc(OC)ccc12,nt,nt,-1.7,nt,64.2*,24.5,
O=C1NC(=O)N(c2ccccc2)C(=O)/C1=C\C=C\c1ccccc1,17.7,34.9,-0.7,0.4,22.7,81.9*,
O=C1NC(=O)N(Cc2ccccc2)C(=O)/C1=C\c1ccco1,-1.1,46.7,2.6,10.9,8.0,16.8,
O=C1c2ccccc2-n2nnnc2C2c3ccccc3-n3nncc3CN12 (stereo not given),-3.5,-12.2,1.1,nt,-12.6,0.8,
Nc1ccc2nonc2c1[N+](=O)[O-],0.6,0.2,0.5,7.9,9.0,2.5,
